Experimental data reported in PubChem BioAssay (NCI).
The panel holds about 83,000 compounds, 20% with a hit somewhere; the sample as a whole holds those more often.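 Each cell line was grown in a 96-well plate and treated with one concentration of compound for 48 hours. Values below 10 were considered active.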 Activity calls are given as the source filed them.

What was measured:
Assay in all cases: NCI-60 one-dose screen, 48 h (100 = growth as untreated, 0 = no growth, -100 = all killed)
Settings in all cases: 10 µM unless noted
SN12C renal = system: SN12C renal
UO-31 renal = system: UO-31 renal
TK-10 renal = system: TK-10 renal
ACHN renal = system: ACHN renal
A498 renal = system: A498 renal
CCRF-CEM leukemia = system: CCRF-CEM leukemia
MOLT-4 leukemia = system: MOLT-4 leukemia
SR leukemia = system: SR leukemia
CAKI-1 renal = system: CAKI-1 renal

Measured: growth

COc1cc(OC)cc(N2C(=O)N(Cc3ccc(C(C)(C)C)cc3)c3ccccc3S2(=O)=O)c1
inactive: SN12C renal 86.1% | UO-31 renal 54% | TK-10 renal 97.8% | ACHN renal 81.2% | A498 renal 98.6% | CCRF-CEM leukemia 84.7% | MOLT-4 leukemia 93.3% | SR leukemia 41.8%

COc1cc(NC(=O)CCSc2nc3ccccc3c(=O)n2CCc2ccccn2)cc(OC)c1OC
inactive: SN12C renal 92.8% | UO-31 renal 85% | TK-10 renal 111% | CAKI-1 renal 89% | A498 renal 74.7% | CCRF-CEM leukemia 83.2% | MOLT-4 leukemia 87.6%

COc1ccc(-c2nsc3c2NC(=O)CC3c2ccc3c(c2)OCCO3)cc1 (stereo not given)
inactive: SN12C renal 44.4% | UO-31 renal 53.6% | TK-10 renal 43.4% | CAKI-1 renal 38.6% | A498 renal 19% | CCRF-CEM leukemia 14% | MOLT-4 leukemia 28.3% | SR leukemia 28.9%

CC(=O)Nc1nc2c(s1)CCc1c-2cn(S(=O)(=O)c2ccccc2)c1-c1ccccc1
inactive: SN12C renal 76.8% | UO-31 renal 41.2% | TK-10 renal 85.9% | ACHN renal 69.1% | CAKI-1 renal 56.9% | A498 renal 88.1% | CCRF-CEM leukemia 43.1% | MOLT-4 leukemia 48.2% | SR leukemia 28.1%

FC(F)(F)c1cccc(CNC2CCN(CCc3ccccc3)CC2)c1
inactive: SN12C renal 85.4% | UO-31 renal 56.3% | TK-10 renal 79.8% | ACHN renal 90.7% | A498 renal 60.4% | CCRF-CEM leukemia 13.2% | MOLT-4 leukemia 54.3% | SR leukemia 29.3%

O=C(O)CCC(=O)c1ccc(C2CCCCCC2)cc1
inactive: SN12C renal 99.5% | UO-31 renal 80.4% | TK-10 renal 99.1% | ACHN renal 97.1% | CAKI-1 renal 97.4% | A498 renal 89.2% | CCRF-CEM leukemia 101% | MOLT-4 leukemia 87.3% | SR leukemia 93.8%

COc1nc2c(c(=O)n1C)N=C1c3ccccc3C(=O)C1C(c1ccccc1)N2 (stereo not given)
inactive: SN12C renal 95.4% | UO-31 renal 78.9% | TK-10 renal 107% | ACHN renal 94% | A498 renal 89.1% | CCRF-CEM leukemia 103% | MOLT-4 leukemia 76.5%

COc1cc(C(=O)O/N=C(\N)Cc2cccc3ccccc23)cc(OC)c1OC
inactive: SN12C renal 63% | ACHN renal 42.9% | A498 renal 44.6%
active: UO-31 renal -44.3% | TK-10 renal -43.8% | CCRF-CEM leukemia -5.01% | MOLT-4 leukemia 1.56% | SR leukemia -30.4%

N#Cc1c(N)nc2c(c1N)C(c1ccc(F)cc1)c1ccc(N)cc1O2 (stereo not given)
inactive: SN12C renal 104% | UO-31 renal 105% | TK-10 renal 116% | ACHN renal 102% | A498 renal 58.4% | CCRF-CEM leukemia 99.9% | MOLT-4 leukemia 96.4% | SR leukemia 93%

Nc1ccn(C2O[C@H](CO)[C@@H](O)[C@H]2O)c(=O)n1 (stereo not given in full)
active: SR leukemia 2.99%
inactive: SN12C renal 54.9% | UO-31 renal 100% | TK-10 renal 125% | CAKI-1 renal 91.3% | A498 renal 106% | CCRF-CEM leukemia 29.2% | MOLT-4 leukemia 57.1%

COc1cccc(C(=O)NC(c2ccc(C)cc2)c2cc(Cl)c3cccnc3c2O)c1 (stereo not given)
active: UO-31 renal -18.9% | CAKI-1 renal -3.64% | CCRF-CEM leukemia 8.88%
inactive: SN12C renal 12.6% | TK-10 renal 27% | ACHN renal 10.6% | A498 renal 23.1% | MOLT-4 leukemia 11.4% | SR leukemia 11.3%

C1=CC2(C=C1)OC21CCC2(C=CC3(C2)OC3C2CCCCC2)CC1 (stereo not given)
inactive: SN12C renal 105% | UO-31 renal 96.8% | TK-10 renal 113% | ACHN renal 104% | A498 renal 97.2% | CCRF-CEM leukemia 97.1% | MOLT-4 leukemia 95.6% | SR leukemia 90.7%

COc1ccc(/C=C2\SC(=Nc3ccccc3)NC2=O)cc1
active: SN12C renal -39.9% | UO-31 renal -98.3% | TK-10 renal -92.3% | ACHN renal -70.9% | A498 renal -92.5% | CCRF-CEM leukemia -53.6% | MOLT-4 leukemia -59% | SR leukemia -33%

CCOc1cc(Cl)c(C(C)NC(=O)c2cccc(OC)c2)cc1OCC (stereo not given)
inactive: A498 renal 26.2%
active: SN12C renal -23.3% | UO-31 renal -92.5% | TK-10 renal -62.4% | CAKI-1 renal -39.1% | CCRF-CEM leukemia -24.5% | MOLT-4 leukemia -10.2% | SR leukemia -19.1%

Nc1nonc1-n1nncc1-c1cccnc1
inactive: SN12C renal 117% | UO-31 renal 92.9% | TK-10 renal 107% | CAKI-1 renal 95.1% | A498 renal 81.9% | CCRF-CEM leukemia 106% | MOLT-4 leukemia 91.4% | SR leukemia 103%

O=c1cc(NC2CCN(CCCc3ccccc3)CC2)c2cc(Cl)ccc2o1
inactive: ACHN renal 10.3%
active: SN12C renal 6.09% | UO-31 renal -10.4% | TK-10 renal -13.9% | CAKI-1 renal -10.6% | A498 renal -19% | CCRF-CEM leukemia 3.59% | MOLT-4 leukemia 1.27% | SR leukemia -11.4%

CN1CCN(c2nc(Nc3ccc(O)cc3)nc3ccccc23)CC1
inactive: SN12C renal 63.8% | UO-31 renal 57.3% | TK-10 renal 71.9% | ACHN renal 49.5% | A498 renal 85.2% | CCRF-CEM leukemia 93.4% | MOLT-4 leukemia 98.4% | SR leukemia 87%

COc1ccc(Cn2c(Br)c3c(c2-c2cc(OC)c(OC)c(OC)c2)CCc2sc(NC(C)=O)nc2-3)cc1
inactive: SN12C renal 71.9% | UO-31 renal 13.9% | TK-10 renal 70.6% | ACHN renal 53.7% | A498 renal 21.5% | CCRF-CEM leukemia 16.9% | MOLT-4 leukemia 45.1% | SR leukemia 14.3%

O=C(Nc1ccc(-c2nc3ccc(NC(=O)c4ccc(Cl)cc4)cc3[nH]2)cc1)c1ccc(Cl)cc1
active: UO-31 renal -5.85% | TK-10 renal -27.9% | ACHN renal 9.32% | CCRF-CEM leukemia 1.27% | MOLT-4 leukemia 3.96% | SR leukemia -24.9%
inactive: SN12C renal 24.5% | CAKI-1 renal 27.2% | A498 renal 58.7%

CCCCCCc1cc2cc(-c3nc4ccccc4[nH]3)c(=Nc3ccccc3C)oc2cc1O
active: SR leukemia -14.5%
inactive: SN12C renal 45.8% | UO-31 renal 20.3% | TK-10 renal 46.8% | ACHN renal 51% | A498 renal 79.7% | CCRF-CEM leukemia 25.3% | MOLT-4 leukemia 21%

Clc1ccc(-c2nnc(COc3ccc(C4=NNC(c5ccco5)C4)cc3)o2)cc1 (stereo not given)
inactive: SN12C renal 86.5% | UO-31 renal 67.3% | TK-10 renal 83.4% | ACHN renal 94.9% | CAKI-1 renal 86.4% | A498 renal 83.8% | CCRF-CEM leukemia 84.7% | MOLT-4 leukemia 85.5% | SR leukemia 80.7%

COc1nccc2cc3c(=O)n4c(cc5ccccc54)c(=O)n3c12
inactive: SN12C renal 95.7% | UO-31 renal 53.4% | TK-10 renal 131% | ACHN renal 96% | A498 renal 108% | CCRF-CEM leukemia 96.5% | MOLT-4 leukemia 86.3% | SR leukemia 87.1%

COc1ccc(/C=C2\NC(=O)NC2=O)cc1O
inactive: SN12C renal 99.7% | UO-31 renal 106% | TK-10 renal 109% | ACHN renal 105% | CAKI-1 renal 85.6% | A498 renal 91.2% | CCRF-CEM leukemia 97.6% | MOLT-4 leukemia 99.5% | SR leukemia 102%

Clc1ccc(Nc2nnc(-c3ccc4c(c3)OCO4)o2)cc1
inactive: SN12C renal 96.6% | UO-31 renal 86.9% | TK-10 renal 94.6% | ACHN renal 102% | A498 renal 97.5% | CCRF-CEM leukemia 100% | MOLT-4 leukemia 82.7% | SR leukemia 83.4%

CCOc1ccc(-c2nonc2NC(=O)c2cccc(C)c2)cc1OCC
inactive: SN12C renal 70.2% | UO-31 renal 70% | TK-10 renal 79.2% | ACHN renal 83.9% | CAKI-1 renal 59.8% | A498 renal 39.4% | CCRF-CEM leukemia 23.1%
active: MOLT-4 leukemia 4.22% | SR leukemia -34.7%

COc1cc(C(C)n2cc(-c3ccccc3)nn2)ccc1OC1CCCC1 (stereo not given)
inactive: SN12C renal 75.2% | UO-31 renal 50.9% | TK-10 renal 71.8% | CAKI-1 renal 49.6% | A498 renal 55.6% | CCRF-CEM leukemia 53.5% | MOLT-4 leukemia 48.6%

COc1cc2cc3c(=O)n4c(cc5cc(OC)ncc54)c(=O)n3c2cn1
inactive: UO-31 renal 88.8% | TK-10 renal 107% | ACHN renal 110% | CAKI-1 renal 98.4% | A498 renal 104% | CCRF-CEM leukemia 91.9% | MOLT-4 leukemia 99.2% | SR leukemia 98%

CN(C)CCCNCc1ccc(-c2ccc(F)c(Cl)c2)o1
inactive: UO-31 renal 16.7% | TK-10 renal 42.8% | ACHN renal 30.1% | CAKI-1 renal 37.5% | A498 renal 78.2%
active: CCRF-CEM leukemia 1.99% | MOLT-4 leukemia -4.5% | SR leukemia -22.9%

CC1=C(CC(=O)c2cccc([N+](=O)[O-])c2)C(=O)c2ccccc2C1=O
active: UO-31 renal -64.3% | TK-10 renal -43.1% | CAKI-1 renal -28.1% | CCRF-CEM leukemia 4.59% | SR leukemia -46.1%
inactive: ACHN renal 13.8% | A498 renal 68% | MOLT-4 leukemia 36.5%

CCCCCCn1c(=N)n(CC(O)COc2cccc(C)c2)c2ccccc21 (stereo not given)
inactive: SN12C renal 28.6%
active: UO-31 renal -96.1% | TK-10 renal -86.4% | CAKI-1 renal -21.6% | A498 renal -13% | CCRF-CEM leukemia 1.25% | MOLT-4 leukemia -3.39% | SR leukemia -28.5%

CCCCCCCCCCOC(=O)c1ccccc1C(=O)OCCCC
inactive: UO-31 renal 81.3% | TK-10 renal 108% | ACHN renal 109% | A498 renal 121% | CCRF-CEM leukemia 103% | MOLT-4 leukemia 95.4% | SR leukemia 100%

CCOc1c(Br)cc(C2C(C(=O)OC)=CN(C)C=C2C(=O)OC)cc1OC
inactive: SN12C renal 78% | UO-31 renal 38.2% | ACHN renal 64.4% | CAKI-1 renal 75.8% | A498 renal 99% | CCRF-CEM leukemia 72.7% | MOLT-4 leukemia 59.6%
active: SR leukemia 8.75%
